Cardiac RTF inh – cardiac RTF calcium desensitization; P19429+P45379; IANBD-labeled cardiac RTF, Ca2+ fluorescence; inhibition, % at 7.15 µM; 340,000 tested, 0.12% active;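 active = inhibition above the mean inhibition of all tested compounds plus 3 SD, cut at about 17% in these data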;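 note: assay run at fixed EC70 calcium of 1.6 mM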
LANA DNA inh – inhibitors of KSHV LANA C-terminal domain DNA binding | MBP-C-LANA/FAM-LBS DNA binding, fluorescence polarization | inhibition, % at 9 µM | 340,000 tested, 0.078% active;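 active = highest replicate inhibition at or above 60% at 9 µM, even if other replicates fall short; inactive = all replicates below 60% inhibition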
eLon inh – inhibitors of E. coli Lon protease; inhibition, % at 7.94 µM; purified E. coli Lon protease, fluorescence polarization; AID 602123; 360,000 tested, 0.42% active; in the data active = inhibition above about 13%, passing the limit was not always enough
cardiac RTF act – increases calcium sensitivity of human cardiac regulated thin filaments; P19429+P45379; IANBD-labeled TnC RTF fluorescence at EC20 calcium; 0% EC20 calcium, 100% full calcium; activation, % at 7.2 µM; 340,000 tested, 0.24% active;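 active = activation above the mean over all tested compounds plus 3 SD, cut at about 30% in these data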;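 note: rise in fluorescence read as greater calcium sensitivity of cardiac thin filaments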
Keap1 Nrf2 FP – inhibitors of human Keap1-Nrf2 protein-protein interaction; Keap1 Kelch-Nrf2 peptide fluorescence polarization, 1536-well; AID 504523; 340,000 tested, 0.15% active; Q14145; inhibition, % at 9.4 µM; in the data active = inhibition above about 12%;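 note: human Keap1 Kelch domain with fluorescein labeled Nrf2 9mer peptide probe; higher means more block of Keap1 binding to Nrf2 peptide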
Target sequence (Q14145 whole entry, looked up, the tested form may be a part): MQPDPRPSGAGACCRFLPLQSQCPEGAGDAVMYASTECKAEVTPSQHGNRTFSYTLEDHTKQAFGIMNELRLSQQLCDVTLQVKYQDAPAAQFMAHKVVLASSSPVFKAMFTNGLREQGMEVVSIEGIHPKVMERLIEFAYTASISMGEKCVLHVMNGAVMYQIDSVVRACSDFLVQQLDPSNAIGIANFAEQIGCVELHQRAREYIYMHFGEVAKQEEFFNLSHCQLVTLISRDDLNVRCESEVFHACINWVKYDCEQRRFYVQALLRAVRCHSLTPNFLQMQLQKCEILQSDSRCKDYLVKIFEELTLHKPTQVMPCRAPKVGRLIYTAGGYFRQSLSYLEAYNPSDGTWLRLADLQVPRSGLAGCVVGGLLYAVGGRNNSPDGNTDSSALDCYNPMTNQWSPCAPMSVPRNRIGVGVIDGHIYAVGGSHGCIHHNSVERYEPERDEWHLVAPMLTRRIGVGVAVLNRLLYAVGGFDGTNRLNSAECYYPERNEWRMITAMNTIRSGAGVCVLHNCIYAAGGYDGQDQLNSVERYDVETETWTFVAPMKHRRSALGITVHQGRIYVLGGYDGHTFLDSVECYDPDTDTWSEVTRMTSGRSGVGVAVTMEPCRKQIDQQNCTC
RTF inh confirm – cardiac RTF calcium sensitivity inhibition, confirmation; shares compounds with Cardiac RTF inh; inhibition, % at 7.15 µM; reconstituted cardiac thin filaments, calcium sensitivity fluorescence; 360 tested, 8% active; in the data active = inhibition above about 18%
Each line names hits and unclear results; the compound was inactive in the other large screens (follow-up assays come after a bar, where shown). The list is not random: actives were taken first. Their share in the collection is about 0.82%.

O=C(NC(=S)Nn1cnnc1)c1cccc(Br)c1	Cardiac RTF inh 18.8 | RTF inh confirm inactive
S=c1[nH]nc(-c2ccco2)n1/N=C/C=C/c1ccco1	Cardiac RTF inh 18 | RTF inh confirm inactive
CC(C)(CNS(C)(=O)=O)SCc1ccc(Cl)cc1	Cardiac RTF inh 17 | RTF inh confirm inactive
CC1(C)Cc2cccc(OCC(O)CNCc3ccccn3)c2O1 (stereo not given)	Cardiac RTF inh 17.6 | RTF inh confirm inactive
O=c1cc2oc3cc(O)c(O)cc3c(-c3ccccc3[N+](=O)[O-])c-2cc1O	Cardiac RTF inh 29 | RTF inh confirm 56
Cn1c(Cn2cnc([N+](=O)[O-])n2)nnc1SCC(=O)Nc1ccccc1	Cardiac RTF inh 17.1 | RTF inh confirm inactive
CCCCn1nnnc1C(c1ccccc1)N1CCN(c2ncccn2)CC1 (stereo not given)	none (no result: Cardiac RTF inh, LANA DNA inh, cardiac RTF act, Keap1 Nrf2 FP)
Nc1ncnc2oc(-c3ccco3)c(-c3ccco3)c12	Cardiac RTF inh 58 | RTF inh confirm inactive
Cc1nn(-c2cccc(C(F)(F)F)c2)c(Cl)c1/C=N/Nc1cccc(C(=O)O)c1	Cardiac RTF inh 20.9 | RTF inh confirm inactive
Nc1c(S(=O)(=O)c2cccs2)c2nc3ccccc3nc2n1/N=C/c1cccc(O)c1	Cardiac RTF inh 20 | RTF inh confirm inactive
CSC(=NCc1ccc(F)cc1)NS(=O)(=O)c1cccs1	Cardiac RTF inh 17.2 | RTF inh confirm inactive
O=C(O)c1ccccc1N=Nc1ccc(O)cc1	Cardiac RTF inh 18.4 | RTF inh confirm inactive
COc1ccc(OC)c(C2C3CN(C(C)C)CC=C3C(C#N)=C(N)C2(C#N)C#N)c1 (stereo not given)	none
COc1ccccc1OCC(O)COC(N)=O (stereo not given)	Cardiac RTF inh 17.6 | RTF inh confirm inactive
CCc1ccc(OCC(=O)NNC(=O)c2nn(CC)c(=O)c3ccccc23)cc1	Cardiac RTF inh 17.7 | RTF inh confirm inactive
Cc1ccc(S(=O)(=O)NN=Cc2ccco2)cc1	none (no result: Cardiac RTF inh, LANA DNA inh, cardiac RTF act, Keap1 Nrf2 FP)
N#C/C(=C\c1ccc(N2CCOCC2)o1)C(=O)Nc1ccc(O)cc1	none (no result: Cardiac RTF inh, cardiac RTF act)
Cc1cc2ccccc2n1CCNC(=O)C(C)C	none
CCn1c(/C=C/c2c(C)n(CC)c3ccccc23)nc2ccccc2c1=O	none
CCOC(=O)C1=C(COC(=O)c2ccccc2OC(F)F)NC(=O)NC1C (stereo not given)	none
Cc1cccc(NC(=O)c2cnn(C)c2)c1C	Cardiac RTF inh 17 | RTF inh confirm inactive
COc1cccc(NC(=S)N(CCc2c(C)[nH]c3ccc(C)cc23)Cc2cccs2)c1	none
O=C(O)C(Cc1ccccc1)N1C(=O)/C(=C/C=C/c2ccco2)SC1=S (stereo not given)	Cardiac RTF inh 63.7, LANA DNA inh 105.7, Keap1 Nrf2 FP 25.8 | RTF inh confirm 27.1
CCc1cc2c(CN(C)Cc3ccccc3F)cc(=O)oc2cc1O	Cardiac RTF inh 18.0 | RTF inh confirm inactive
Cc1ccc(NS(=O)(=O)c2ccc(Cl)c(C(=O)O)c2)cc1S(=O)(=O)N1CCOCC1	Cardiac RTF inh 19 | RTF inh confirm inactive
Fc1ccccc1CSc1ccc(-c2ccco2)nn1	Cardiac RTF inh 19.0 | RTF inh confirm inactive
C=CCn1ccc2c([N+](=O)[O-])cccc2c1=O	none
O=C1CC(c2ccccc2)CC2=C1C1(CCCC1)N=C(Nc1nc3ccccc3o1)N2 (stereo not given)	none (no result: Cardiac RTF inh, LANA DNA inh, cardiac RTF act, Keap1 Nrf2 FP)
CCc1ccccc1NC(=O)C1(S(=O)(=O)c2ccc(C)cc2)CC1	Cardiac RTF inh 17.2 | RTF inh confirm inactive
CC(C)=CCC[C@H](C)C[C@@H]1CC2=C(C(=O)OC(C)(C)O2)[C@@H](c2ccc(F)cc2)O1	none (no result: Cardiac RTF inh, LANA DNA inh, cardiac RTF act, Keap1 Nrf2 FP)
CCc1ccc(NC(=O)CN(N=Nc2nonc2C)c2nonc2C)cc1	Cardiac RTF inh 26.4 | RTF inh confirm inactive
Clc1ccccc1-c1cccc2nccn12	none (no result: Cardiac RTF inh, LANA DNA inh, cardiac RTF act, Keap1 Nrf2 FP)
O=C(NCCCN1CCN(Cc2ccccc2)CC1)C1CCN(S(=O)(=O)N2CCC3(CC2)OCCO3)CC1	Cardiac RTF inh 17.6 | RTF inh confirm inactive
C=CC[C@@H](CC(=O)N(CCO)Cc1ccccc1)C(=O)N[C@@H](COC(=O)[C@H](CC=C)CC(=O)OC(C)(C)C)Cc1c[nH]c2ccccc12	none
O=C(c1[nH]c(C(F)(F)F)nc1-c1ccccc1)N1CCc2c([nH]c3ccccc23)C1	none (no result: Cardiac RTF inh, LANA DNA inh, cardiac RTF act, Keap1 Nrf2 FP)
CC(c1ccccc1)n1c(S(=O)(=O)O)nc2ccccc21 (stereo not given)	none
COc1cccc2c1NC(C(=O)O)C1CC=CC21 (stereo not given)	Cardiac RTF inh 19.0 | RTF inh confirm inactive
CCOC(=O)/C(=C/c1ccc(OC(=O)c2ccccc2)cc1)C(C)=O	none
CCSc1nnc(Cc2cc(=O)[nH]c(=O)[nH]2)n1-c1ccc(F)cc1	none
O=S1(=O)N[C@@H](Cc2ccccc2)COc2cc(N3CCN(Cc4ccccc4F)CC3)ccc21	none (no result: Cardiac RTF inh, LANA DNA inh, cardiac RTF act, Keap1 Nrf2 FP)
O=C1NC(=S)S/C1=C\C=C\c1ccc([N+](=O)[O-])o1	Cardiac RTF inh 31.3 | RTF inh confirm 20.4
CN(c1ccccc1)S(=O)(=O)c1ccccc1Br	Cardiac RTF inh 17.2 | RTF inh confirm inactive
COC(=O)N/N=C(\C)c1ccc(OC(F)F)cc1OC(F)F	Cardiac RTF inh 17.4 | RTF inh confirm inactive
COc1cc(/C=C2\SC(=S)N(c3cccnc3)C2=O)ccc1O	Cardiac RTF inh 19 | RTF inh confirm inactive
COc1ccc(N2CCN(C(=O)COC(=O)c3nc(Cl)ccc3Cl)CC2)cc1	none (no result: Cardiac RTF inh, LANA DNA inh, cardiac RTF act, Keap1 Nrf2 FP)
OC[C@@H]1CN(Cc2ccc(Cl)cc2)C[C@H](n2cnc3c(NCc4ccc(F)cc4)ncnc32)O1	none (no result: Cardiac RTF inh, LANA DNA inh, cardiac RTF act, Keap1 Nrf2 FP)
O=c1cc2c(=O)oc3cc(O)c(O)oc3c2c(O)c1O	Cardiac RTF inh 86.7, LANA DNA inh 112.2 | RTF inh confirm 68.1
CC1(C)CC(=O)C2=C(C1)N(Cc1ccco1)C(=O)NC2(C(F)(F)F)C(F)(F)F	Cardiac RTF inh 18 | RTF inh confirm inactive
O=C1/C(=C/c2cccs2)COc2ccccc21	Cardiac RTF inh 18.1 | RTF inh confirm inactive
Cc1ccc(-c2cc(C(=O)N/N=C/c3ccco3)[nH]n2)cc1	Cardiac RTF inh 17.1 | RTF inh confirm inactive
CC(C)NC(=O)C1(C)CCN1C(=O)c1ccccc1Oc1ccccc1 (stereo not given)	none (no result: Cardiac RTF inh, LANA DNA inh, cardiac RTF act, Keap1 Nrf2 FP)
Nc1ccc(-c2c3ccc(=O)cc-3oc3cc(O)ccc23)c(C(=O)O)c1	LANA DNA inh 171.2, cardiac RTF act active
O=C1c2ccccc2C(=O)N1CCC#C/C=C1\c2ccccc2C(=O)N1c1ccccc1	none (no result: Cardiac RTF inh, LANA DNA inh, cardiac RTF act, Keap1 Nrf2 FP)
COc1ccc(C2=CC(c3sccc3C)n3nnnc3N2)cc1 (stereo not given)	none
CCc1ccc(/C=C2\SC(=S)N(CCCC(=O)Nc3ccccn3)C2=O)cc1	cardiac RTF act 36.5
O=C(c1ccc(Cl)cc1)c1cnc2ccccn12	Cardiac RTF inh 18 | RTF inh confirm inactive
COC(=O)c1ccc(C(=O)N2CCCCCC2(C)C(=O)NC(C)C)cc1 (stereo not given)	none (no result: Cardiac RTF inh, LANA DNA inh, cardiac RTF act, Keap1 Nrf2 FP)

Screening results deposited in PubChem by several laboratories.
